SMILES strings stand for the structures. Where a name gives a salt, the structure may show the parent alone. ± gives the standard deviation of the averaged measurements.

The first test concerns IMR-90. Description: relative cell viability (ATPlite) vs untreated control (fraction); higher = less toxic. The conditions noted are these: 1 µM; 72 h. Background: ATP-based viability assays read luminescence as a measure of living cells.
Take `COc1ccc(CNC(=O)Nc2ncc([N+](=O)[O-])s2)cc1` [GSK-3b Inhibitor VIII]: the relative cell viability came to 0.978 ± 0.09.
The molecule `Nc1nccc(-c2c(-c3ccc(F)cc3)ncn2C2CCNCC2)n1` registered a relative cell viability of 0.923 ± 0.084.
Same read-out and setting: the figure for `CC[C@H](CO)Nc1nc(NCc2ccc(-c3ccccn3)cc2)c2ncn(C(C)C)c2n1` [CR8, (R)-Isomer] is 0.297 ± 0.51.
As to `CCCCn1c2ccc(O)cc2c2c3c(c(-c4ccccc4Cl)cc21)C(=O)NC3=O` [Wee1 Inhibitor II], the relative cell viability was found to be 0.754 ± 0.44.

In another test the test system is K562. Described as above. Conditions: 1 µM; 72 h.
On to `CCN(CC)CCCCN1c2ccccc2Oc2ccc(Cl)cc21` [Akt Inhibitor X], for which the relative cell viability is 0.848 ± 0.089.
Same read-out and setting: the figure for `c1cc(-c2cnn3cc(-c4ccc(OCCN5CCCCC5)cc4)cnc23)ccn1` [AMPK Inhibitor, Compound C] is 0.883 ± 0.072.
Same read-out and setting: then `Cn1cnc2cc3c(Nc4cccc(Br)c4)ncnc3cc21`, with 1.02 ± 0.078.
Turning to `OCC(O)CCO/N=C1\C(c2c(O)[nH]c3ccccc23)=Nc2ccccc21` (stereo not drawn) [Indirubin Derivative E804], the relative cell viability came out at 0.753 ± 0.058.
Still for that read-out and setting: then `CC[n+]1c(/C=C/N(C)c2ccccc2)n(-c2ccccc2)c2ccc(-c3nc4ccccc4s3)cc21` [Akt Inhibitor IV], with 0.169 ± 0.082.
`CC(C)n1cnc2c(NCc3ccccc3)nc(NCCCO)nc21` [Bohemine] gave a relative cell viability of 0.9 ± 0.074.
As to `NC(N)=NCCNS(=O)(=O)c1cccc2cnccc12` [HA 1004, Dihydrochloride], the relative cell viability is 0.851 ± 0.066.
`COc1cc2ncc(-c3ccccc3)nc2cc1OC` returned a relative cell viability of 0.888 ± 0.083.
On the same count and under the same terms, then `O=c1cc(N2CCNCC2)oc2c(-c3ccccc3)cccc12`, with 0.828 ± 0.11; and `COc1cc2ncnc(N3CCN(C(=O)Nc4ccc(Oc5ccccc5)cc4)CC3)c2cc1OC` [PDGF Receptor Tyrosine Kinase Inhibitor III], with 0.736 ± 0.03; and `CCC(=O)Nc1ccc2ncnc(Nc3cccc(Br)c3)c2c1`, with 0.903 ± 0.031.
Same read-out and setting: then `O=C(c1cc2cc(O)ccc2[nH]1)c1cc2cc(O)ccc2[nH]1` [Flt-3 Inhibitor II], with 0.461 ± 0.026.
The same measure, in the same setting: then `Cc1cc(Nc2nc(-c3ccccc3)nc3ccccc23)n[nH]1` [GSK-3 Inhibitor XIII], with 0.937 ± 0.041.
The molecule `COc1ccc2nc3n[nH]c(C)c3c(NCCOCCO)c2c1` had a relative cell viability of 1.02 ± 0.064.
Same read-out and setting: the figure for `CC(=O)O/N=C1/C(c2c(O)[nH]c3cc(Br)ccc23)=Nc2ccccc21` [GSK-3 Inhibitor X] is 0.885 ± 0.08; for `Nc1ncnc2c1c(I)cn2[C@@H]1O[C@H](CO)[C@@H](O)[C@H]1O` [5-Iodotubercidin] it is 0.715 ± 0.12.
On to `COc1ccc(CNc2nc(N(CCO)CCO)nc3c2ncn3C(C)C)cc1` [Cdk2 Inhibitor III], for which the relative cell viability amounted to 0.855 ± 0.061.
In turn, `c1ccc(-c2n[nH]c3c2oc2ccccc23)cc1` came in with a relative cell viability of 0.868 ± 0.038.
Molecule `CCCCCCOC(=O)[C@]1(O)C[C@@H]2O[C@@]1(C)n1c3ccccc3c3c4c(c5c6ccccc6n2c5c31)C(=O)NC4` showed a relative cell viability of 0.825 ± 0.056.
`CCC(CO)Nc1nc(NCc2ccccc2)c2ncn(C(C)C)c2n1` [Roscovitine, (S)-Isomer] displayed a relative cell viability of 0.912 ± 0.081.
On the same count and under the same terms, the figure for `CCN(CC)C(=O)c1ccc(Nc2nc(OCC3CCCCC3)c3[nH]cnc3n2)cc1` [Cdk2 Inhibitor IV, NU6140] is 0.775 ± 0.041; for `Nc1[nH]nc2nnc(-c3c(-c4ccccc4)nn4ccccc34)cc12` it is 0.915 ± 0.036; for `CC(C)(C)c1nc2c3cc[nH]c(=O)c3c3cc(F)ccc3c2[nH]1` [JAK Inhibitor I] it is 0.796 ± 0.072.
Still for that read-out and setting: the figure for `O=C(Nc1ccc(-c2cn[nH]c2)cc1)C1COc2ccccc2O1` (stereo not drawn) [Rho Kinase Inhibitor V] is 0.824 ± 0.075.
Same read-out and setting: then `COc1ccc(Cl)cc1NC(=O)Nc1cc(C)nc2ccccc12` [IGF-1R Inhibitor II], with 0.933 ± 0.014; and `CC(C)n1cnc2c(NCc3ccccc3O)nc(NCCCO)nc21` [Cdk Inhibitor, p35], with 0.855 ± 0.056.
Turning to `CNc1cc2c(Nc3cccc(Br)c3)ncnc2cn1`, the relative cell viability is 0.995 ± 0.043.
Still for that read-out and setting: the figure for `NS(=O)(=O)c1ccc(N=Nc2c(O)[nH]c3ccc(Br)cc23)cc1` [Cdk2 Inhibitor II] is 0.839 ± 0.084; for `COc1ccc(CNC(=O)Nc2ncc([N+](=O)[O-])s2)cc1` [GSK-3b Inhibitor VIII] it is 0.82 ± 0.048; for `Nc1nccc(-c2c(-c3ccc(F)cc3)ncn2C2CCNCC2)n1` it is 0.755 ± 0.05.
On the same count and under the same terms, then `CC[C@H](CO)Nc1nc(NCc2ccc(-c3ccccn3)cc2)c2ncn(C(C)C)c2n1` [CR8, (R)-Isomer], with 0.0971 ± 0.02.
The molecule `CCCCn1c2ccc(O)cc2c2c3c(c(-c4ccccc4Cl)cc21)C(=O)NC3=O` [Wee1 Inhibitor II] had a relative cell viability of 0.876 ± 0.086.

The next test concerns K562. Description: relative cell viability (ATPlite) vs untreated control, with imatinib (fraction); higher = less toxic. The conditions noted are these: 1 µM; 72 h; imatinib 0.125 µM.
`CCN(CC)CCCCN1c2ccccc2Oc2ccc(Cl)cc21` [Akt Inhibitor X] displayed a relative cell viability of 0.77 ± 0.061.
`c1cc(-c2cnn3cc(-c4ccc(OCCN5CCCCC5)cc4)cnc23)ccn1` [AMPK Inhibitor, Compound C] came in with a relative cell viability of 0.834 ± 0.051.
The same measure, in the same setting: then `Cn1cnc2cc3c(Nc4cccc(Br)c4)ncnc3cc21`, with 0.874 ± 0.02; and `OCC(O)CCO/N=C1\C(c2c(O)[nH]c3ccccc23)=Nc2ccccc21` (stereo not drawn) [Indirubin Derivative E804], with 0.644 ± 0.071.
Still for that read-out and setting: the figure for `CC[n+]1c(/C=C/N(C)c2ccccc2)n(-c2ccccc2)c2ccc(-c3nc4ccccc4s3)cc21` [Akt Inhibitor IV] is 0.0639 ± 0.02; for `CC(C)n1cnc2c(NCc3ccccc3)nc(NCCCO)nc21` [Bohemine] it is 0.797 ± 0.029; for `NC(N)=NCCNS(=O)(=O)c1cccc2cnccc12` [HA 1004, Dihydrochloride] it is 0.756 ± 0.015.
Still for that read-out and setting: the figure for `COc1cc2ncc(-c3ccccc3)nc2cc1OC` is 0.76 ± 0.045; for `O=c1cc(N2CCNCC2)oc2c(-c3ccccc3)cccc12` it is 0.76 ± 0.034.
For `COc1cc2ncnc(N3CCN(C(=O)Nc4ccc(Oc5ccccc5)cc4)CC3)c2cc1OC` [PDGF Receptor Tyrosine Kinase Inhibitor III], the relative cell viability stood at 0.649 ± 0.029.
Still for that read-out and setting: then `CCC(=O)Nc1ccc2ncnc(Nc3cccc(Br)c3)c2c1`, with 0.743 ± 0.05; and `O=C(c1cc2cc(O)ccc2[nH]1)c1cc2cc(O)ccc2[nH]1` [Flt-3 Inhibitor II], with 0.418 ± 0.035.
Consider `Cc1cc(Nc2nc(-c3ccccc3)nc3ccccc23)n[nH]1` [GSK-3 Inhibitor XIII], for which the relative cell viability worked out at 0.711 ± 0.034.
The molecule `COc1ccc2nc3n[nH]c(C)c3c(NCCOCCO)c2c1` returned a relative cell viability of 0.843 ± 0.066.
On the same count and under the same terms, then `CC(=O)O/N=C1/C(c2c(O)[nH]c3cc(Br)ccc23)=Nc2ccccc21` [GSK-3 Inhibitor X], with 0.76 ± 0.036.
The same measure, in the same setting: then `Nc1ncnc2c1c(I)cn2[C@@H]1O[C@H](CO)[C@@H](O)[C@H]1O` [5-Iodotubercidin], with 0.702 ± 0.065.
Take `COc1ccc(CNc2nc(N(CCO)CCO)nc3c2ncn3C(C)C)cc1` [Cdk2 Inhibitor III]: the relative cell viability was determined as 0.772 ± 0.058.
Consider `c1ccc(-c2n[nH]c3c2oc2ccccc23)cc1`, for which the relative cell viability turned out to be 0.732 ± 0.04.
Same read-out and setting: then `CCCCCCOC(=O)[C@]1(O)C[C@@H]2O[C@@]1(C)n1c3ccccc3c3c4c(c5c6ccccc6n2c5c31)C(=O)NC4`, with 0.764 ± 0.02.
Still for that read-out and setting: the figure for `CCC(CO)Nc1nc(NCc2ccccc2)c2ncn(C(C)C)c2n1` [Roscovitine, (S)-Isomer] is 0.729 ± 0.057.
On the same count and under the same terms, the figure for `CCN(CC)C(=O)c1ccc(Nc2nc(OCC3CCCCC3)c3[nH]cnc3n2)cc1` [Cdk2 Inhibitor IV, NU6140] is 0.672 ± 0.031; for `Nc1[nH]nc2nnc(-c3c(-c4ccccc4)nn4ccccc34)cc12` it is 0.779 ± 0.048; for `CC(C)(C)c1nc2c3cc[nH]c(=O)c3c3cc(F)ccc3c2[nH]1` [JAK Inhibitor I] it is 0.72 ± 0.035.
In turn, `O=C(Nc1ccc(-c2cn[nH]c2)cc1)C1COc2ccccc2O1` (stereo not drawn) [Rho Kinase Inhibitor V] came in with a relative cell viability of 0.687 ± 0.028.
Take `COc1ccc(Cl)cc1NC(=O)Nc1cc(C)nc2ccccc12` [IGF-1R Inhibitor II]: the relative cell viability is 0.798 ± 0.018.
`CC(C)n1cnc2c(NCc3ccccc3O)nc(NCCCO)nc21` [Cdk Inhibitor, p35] showed a relative cell viability of 0.779 ± 0.03.
Take `CNc1cc2c(Nc3cccc(Br)c3)ncnc2cn1`: the relative cell viability came to 0.807 ± 0.023.
In turn, `NS(=O)(=O)c1ccc(N=Nc2c(O)[nH]c3ccc(Br)cc23)cc1` [Cdk2 Inhibitor II] gave a relative cell viability of 0.825 ± 0.052.
As to `COc1ccc(CNC(=O)Nc2ncc([N+](=O)[O-])s2)cc1` [GSK-3b Inhibitor VIII], the relative cell viability turned out to be 0.713 ± 0.049.
On the same count and under the same terms, the figure for `Nc1nccc(-c2c(-c3ccc(F)cc3)ncn2C2CCNCC2)n1` is 0.662 ± 0.046; for `CC[C@H](CO)Nc1nc(NCc2ccc(-c3ccccn3)cc2)c2ncn(C(C)C)c2n1` [CR8, (R)-Isomer] it is 0.0846 ± 0.015.
`CCCCn1c2ccc(O)cc2c2c3c(c(-c4ccccc4Cl)cc21)C(=O)NC3=O` [Wee1 Inhibitor II] registered a relative cell viability of 0.748 ± 0.1.
